# ± gives the standard deviation of the averaged measurements.
# Assays:
# Assay in all cases: promoter activity interaction Z-score (Lux/OD deviation from empty-vector control); higher = stronger promoter induction by the compound
# [1] = system: E. coli BW25113 acrABp lux reporter
# How it was run: (§1)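 Wild-type E. coli BW25113 and three single-gene deletion strains, each carrying a low-copy luxCDABE promoter reporter, were grown at 37°C in 40 µl LB Lennox per well of a 384-well plate. Every compound was applied at four 1:2 dilutions in biological duplicates, and OD600 and luminescence were read every 30 min for 12 h. Integration covered 0–8 h for wild type and 1–9 h for deletion strains, and wells under 10% of the median growth value were removed. Scores are Z-transformed residuals of growth-normalised luminescence fitted against a control.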
# [2] = system: E. coli BW25113 micFp lux reporter
# How it was run: as §1
# [3] = system: E. coli BW25113 ompFp lux reporter
# How it was run: as §1
# [4] = system: E. coli BW25113 robp lux reporter
# How it was run: as §1
# [5] = system: E. coli BW25113 soxSp lux reporter
# How it was run: as §1
# [6] = system: E. coli BW25113 tolCp lux reporter
# How it was run: as §1
# [7] = 0.073 µg/ml, genetic background: wild type
# [8] = 0.073 µg/ml, genetic background: ΔmarA
# [9] = 0.073 µg/ml, genetic background: Δrob
# [10] = 0.073 µg/ml, genetic background: ΔsoxS
# [11] = 0.15 µg/ml, genetic background: wild type
# [12] = 0.15 µg/ml, genetic background: ΔmarA
# [13] = 0.15 µg/ml, genetic background: Δrob
# [14] = 0.15 µg/ml, genetic background: ΔsoxS
# [15] = 0.29 µg/ml, genetic background: wild type
# [16] = 0.29 µg/ml, genetic background: ΔmarA
# [17] = 0.29 µg/ml, genetic background: Δrob
# [18] = 0.29 µg/ml, genetic background: ΔsoxS
# [19] = 0.58 µg/ml, genetic background: wild type
# [20] = 0.58 µg/ml, genetic background: ΔmarA
# [21] = 0.58 µg/ml, genetic background: Δrob
# [22] = 0.58 µg/ml, genetic background: ΔsoxS
compound,measurement,setting,value
COc1cc(Cc2cnc(N)nc2N)cc(OC)c1OC [Trimethoprim],promoter activity interaction Z-score,[1]; [7],0.0131 ± 0.34
same,promoter activity interaction Z-score,[1]; [8],-0.307 ± 0.0077
same,promoter activity interaction Z-score,[1]; [9],-0.0611 ± 0.045
same,promoter activity interaction Z-score,[1]; [10],-0.429 ± 0.0073
same,promoter activity interaction Z-score,[1]; [11],0.297 ± 0.54
same,promoter activity interaction Z-score,[1]; [12],1.43 ± 0.76
same,promoter activity interaction Z-score,[1]; [13],0.162 ± 0.041
same,promoter activity interaction Z-score,[1]; [14],-0.000323 ± 0.14
same,promoter activity interaction Z-score,[1]; [15],0.6 ± 0.73
same,promoter activity interaction Z-score,[1]; [16],-0.763 ± 0.81
same,promoter activity interaction Z-score,[1]; [17],0.526 ± 0.19
same,promoter activity interaction Z-score,[1]; [18],0.701 ± 0.81
same,promoter activity interaction Z-score,[1]; [19],0.577 ± 0.46
same,promoter activity interaction Z-score,[1]; [20],-0.476 ± 0.038
same,promoter activity interaction Z-score,[1]; [21],1.39 ± 0.35
same,promoter activity interaction Z-score,[1]; [22],0.448 ± 0.78
same,promoter activity interaction Z-score,[2]; [7],0.711 ± 0.12
same,promoter activity interaction Z-score,[2]; [8],0.728 ± 0.027
same,promoter activity interaction Z-score,[2]; [9],0.665 ± 0.28
same,promoter activity interaction Z-score,[2]; [10],0.533 ± 0.23
same,promoter activity interaction Z-score,[2]; [11],1.86 ± 0.14
same,promoter activity interaction Z-score,[2]; [12],1.1 ± 0.14
same,promoter activity interaction Z-score,[2]; [13],1.29 ± 0.44
same,promoter activity interaction Z-score,[2]; [14],0.842 ± 0.36
same,promoter activity interaction Z-score,[2]; [15],2.75 ± 0.96
same,promoter activity interaction Z-score,[2]; [16],1.9 ± 0.074
same,promoter activity interaction Z-score,[2]; [17],2.28 ± 0.79
same,promoter activity interaction Z-score,[2]; [18],1.33 ± 0.41
same,promoter activity interaction Z-score,[2]; [19],0.997 ± 0.95
same,promoter activity interaction Z-score,[2]; [20],0.388 ± 0.61
same,promoter activity interaction Z-score,[2]; [21],1.15 ± 0.38
same,promoter activity interaction Z-score,[2]; [22],0.825 ± 0.16
same,promoter activity interaction Z-score,[3]; [7],-0.322 ± 0.3
same,promoter activity interaction Z-score,[3]; [8],-1.17 ± 0.5
same,promoter activity interaction Z-score,[3]; [9],-0.297 ± 0.54
same,promoter activity interaction Z-score,[3]; [10],-0.129 ± 0.65
same,promoter activity interaction Z-score,[3]; [11],0.109 ± 0.39
same,promoter activity interaction Z-score,[3]; [12],-0.477 ± 0.78
same,promoter activity interaction Z-score,[3]; [13],0.244 ± 0.7
same,promoter activity interaction Z-score,[3]; [14],0.51 ± 0.81
same,promoter activity interaction Z-score,[3]; [15],0.0831 ± 0.67
same,promoter activity interaction Z-score,[3]; [16],-1.9 ± 0.61
same,promoter activity interaction Z-score,[3]; [17],-0.0302 ± 1
same,promoter activity interaction Z-score,[3]; [18],0.395 ± 1.3
same,promoter activity interaction Z-score,[3]; [19],-0.896 ± 0.32
same,promoter activity interaction Z-score,[3]; [20],-0.897 ± 0.46
same,promoter activity interaction Z-score,[3]; [21],0.0886 ± 0.83
same,promoter activity interaction Z-score,[3]; [22],-1.15 ± 0.39
same,promoter activity interaction Z-score,[4]; [7],0.791 ± 0.3
same,promoter activity interaction Z-score,[4]; [8],0.875 ± 0.23
same,promoter activity interaction Z-score,[4]; [9],2.11 ± 0.058
same,promoter activity interaction Z-score,[4]; [10],0.238 ± 1.1
same,promoter activity interaction Z-score,[4]; [11],3.64 ± 0.82
same,promoter activity interaction Z-score,[4]; [12],3.37 ± 0.44
same,promoter activity interaction Z-score,[4]; [13],4.81 ± 0.7
same,promoter activity interaction Z-score,[4]; [14],2.16 ± 0.27
same,promoter activity interaction Z-score,[4]; [15],7.43 ± 2.3
same,promoter activity interaction Z-score,[4]; [16],5.16 ± 0.16
same,promoter activity interaction Z-score,[4]; [17],8.88 ± 0.31
same,promoter activity interaction Z-score,[4]; [18],5.55 ± 0.44
same,promoter activity interaction Z-score,[4]; [19],3.89 ± 0.063
same,promoter activity interaction Z-score,[4]; [20],4.6 ± 5.3
same,promoter activity interaction Z-score,[4]; [21],3.21 ± 0.23
same,promoter activity interaction Z-score,[4]; [22],2.01 ± 1.6
same,promoter activity interaction Z-score,[5]; [7],-0.0844 ± 0.22
same,promoter activity interaction Z-score,[5]; [8],0.118 ± 0.2
same,promoter activity interaction Z-score,[5]; [9],0.163 ± 0.18
same,promoter activity interaction Z-score,[5]; [10],-0.116 ± 0.24
same,promoter activity interaction Z-score,[5]; [11],0.261 ± 0.11
same,promoter activity interaction Z-score,[5]; [12],0.204 ± 0.1
same,promoter activity interaction Z-score,[5]; [13],0.486 ± 0.39
same,promoter activity interaction Z-score,[5]; [14],0.169 ± 0.29
same,promoter activity interaction Z-score,[5]; [15],0.521 ± 0.032
same,promoter activity interaction Z-score,[5]; [16],0.796 ± 0.022
same,promoter activity interaction Z-score,[5]; [17],0.986 ± 0.72
same,promoter activity interaction Z-score,[5]; [18],0.663 ± 0.23
same,promoter activity interaction Z-score,[5]; [19],1.34 ± 0.14
same,promoter activity interaction Z-score,[5]; [20],2.96 ± 0.38
same,promoter activity interaction Z-score,[5]; [21],2.69 ± 1.1
same,promoter activity interaction Z-score,[5]; [22],-0.0409 ± 0.74
same,promoter activity interaction Z-score,[6]; [7],0.67 ± 0.48
same,promoter activity interaction Z-score,[6]; [8],-0.632 ± 0.36
same,promoter activity interaction Z-score,[6]; [9],-0.116 ± 0.95
same,promoter activity interaction Z-score,[6]; [10],-0.559 ± 0.21
same,promoter activity interaction Z-score,[6]; [11],0.553 ± 0.46
same,promoter activity interaction Z-score,[6]; [12],-0.336 ± 0.28
same,promoter activity interaction Z-score,[6]; [13],0.749 ± 0.87
same,promoter activity interaction Z-score,[6]; [14],2.3 ± 2.1
same,promoter activity interaction Z-score,[6]; [15],1.84 ± 0.19
same,promoter activity interaction Z-score,[6]; [16],2.71 ± 0.84
same,promoter activity interaction Z-score,[6]; [17],1.92 ± 0.38
same,promoter activity interaction Z-score,[6]; [18],2.4 ± 1.6
same,promoter activity interaction Z-score,[6]; [19],1.85 ± 0.094
same,promoter activity interaction Z-score,[6]; [20],0.798 ± 2
same,promoter activity interaction Z-score,[6]; [21],1.4 ± 0.83
same,promoter activity interaction Z-score,[6]; [22],0.494 ± 0.71
